# The supplement of paper PMC8728848
# Many of the other results were omitted from the sample, so the strongest signals are more common in it than they were.
# B1: MAL-II (Maackia amurensis), P93248 (protein)
# chain: ATSNSKPTQVLLATFLTFFFLLLNNVNSSDELSFTINNFVPNEADLLFQGEASVSSTGVLQLTRVENGQPQQYSVGRALYAAPVRIWDNTTGSVASFSTSFTFVVKAPNPTITSDGLAFFLAPPDSQIPSGRVSKYLGLFNNSNSDSSNQIVAVEFDTYFGHSYDPWDPNYRHIGIDVNGIESIKTVQWDWINGGVAFATITYLAPNKTLIASLVYPSNQTSFIVAASVDLKEILPEWVRVGFSAATGYPTQVETHDVLSWSFTSTLEANSDAATENNVHIARYTA
# Legend:
# Assay in all cases: glycan array binding signal (z-score within array); higher = stronger binding
# Settings in all cases: glycan notation: IUPAC condensed, linker removed
# [1] = target: GlcNAc(b1-2)Man(a1-3)[GlcNAc(b1-4)][GlcNAc(b1-2)Man(a1-6)]Man(b1-4)GlcNAc(b1-4)[Fuc(a1-6)]GlcNAc
# Outline: (§1)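 The Consortium for Functional Glycomics database supplied 3228 glycan arrays, of which those lacking an available protein sequence were dropped. The binding signal, a within-array Z-score, was averaged across arrays of the same protein sequence and across linkers. Negative scores can be read as non-binding.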
# [2] = target: GlcNAc(b1-3)Gal(b1-4)GlcNAc(b1-3)GalNAc
# Outline: as §1
# Kdn(a2-3)Gal(b1-3)GalNAc = target: Kdn(a2-3)Gal(b1-3)GalNAc
# Outline: as §1
# [3] = target: Man(a1-3)[Man(a1-6)]Man(a1-6)[Man(a1-3)]Man(b1-4)GlcNAc(b1-4)GlcNAc
# Outline: as §1
# [4] = target: Man(a1-3)[Man(a1-6)]Man(b1-4)GlcNAc(b1-4)[Fuc(a1-6)]GlcNAc
# Outline: as §1
# [5] = target: Neu5Ac(a2-3)Gal(b1-3)GalNAc
# Outline: as §1
# [6] = target: Neu5Ac(a2-3)Gal(b1-3)GalNAc6S
# Outline: as §1
# [7] = target: Neu5Ac(a2-3)Gal(b1-3)GlcNAc6S
# Outline: as §1
# [8] = target: Neu5Ac(a2-3)Gal(b1-3)[GlcNAc(b1-6)]GalNAc
# Outline: as §1
# [9] = target: Neu5Ac(a2-3)Gal(b1-3)[Neu5Ac(a2-6)]GalNAc
# Outline: as §1
# [10] = target: Neu5Ac(a2-3)Gal(b1-4)GlcNAc(b1-2)[Neu5Ac(a2-3)Gal(b1-4)GlcNAc(b1-4)]Man(a1-3)[GlcNAc(b1-4)][Neu5Ac(a2-3)Gal(b1-4)GlcNAc(b1-4)Man(a1-6)]Man(b1-4)GlcNAc(b1-4)GlcNAc
# Outline: as §1
# [11] = target: Neu5Ac(a2-3)Gal(b1-4)GlcNAc(b1-3)Gal
# Outline: as §1
# [12] = target: Neu5Ac(a2-3)Gal(b1-4)GlcNAc(b1-6)[Neu5Ac(a2-3)Gal(b1-3)]GalNAc
# Outline: as §1
# [13] = target: Neu5Ac(a2-3)Gal(b1-4)GlcNAc6S
# Outline: as §1
# [14] = target: Neu5Ac(a2-3)Gal(b1-4)[Fuc(a1-3)]GlcNAc(b1-6)[Neu5Ac(a2-3)Gal(b1-3)]GalNAc
# Outline: as §1
# [15] = target: Neu5Ac(a2-3)Gal6S(b1-4)[Fuc(a1-3)]GlcNAc
# Outline: as §1
# [16] = target: Neu5Ac(a2-3)[GalNAc(b1-4)]Gal(b1-4)GlcNAc
# Outline: as §1
# Neu5Ac(a2-6)Gal = target: Neu5Ac(a2-6)Gal
# Outline: as §1
# [17] = target: Neu5Ac(a2-6)Gal(b1-3)GlcNAc(b1-3)[Gal(b1-4)GlcNAc(b1-6)]Gal(b1-4)Glc
# Outline: as §1
# Neu5Ac(a2-6)Gal(b1-4)Glc = target: Neu5Ac(a2-6)Gal(b1-4)Glc
# Outline: as §1
# [18] = target: Neu5Ac(a2-6)Gal(b1-4)GlcNAc(b1-2)Man(a1-3)[Neu5Ac(a2-6)Gal(b1-4)GlcNAc(b1-2)Man(a1-6)]Man(b1-4)GlcNAc(b1-4)[Fuc(a1-6)]GlcNAc
# Outline: as §1
# [19] = target: Neu5Ac(a2-6)Gal(b1-4)GlcNAc(b1-3)Gal(b1-3)GlcNAc
# Outline: as §1
# [20] = target: Neu5Ac(a2-8)Neu5Ac(a2-3)Gal(b1-4)GlcNAc
# Outline: as §1
binder,measurement,setting,value
B1,glycan array binding signal (z-score),[1],-0.148
same,glycan array binding signal (z-score),[2],-0.159
same,glycan array binding signal (z-score),Kdn(a2-3)Gal(b1-3)GalNAc,3.27
same,glycan array binding signal (z-score),[3],-0.107
same,glycan array binding signal (z-score),[4],-0.337
same,glycan array binding signal (z-score),[5],3.54
same,glycan array binding signal (z-score),[6],5.77
same,glycan array binding signal (z-score),[7],-0.11
same,glycan array binding signal (z-score),[8],3.23
same,glycan array binding signal (z-score),[9],7.48
same,glycan array binding signal (z-score),[10],-0.282
same,glycan array binding signal (z-score),[11],-0.196
same,glycan array binding signal (z-score),[12],3.13
same,glycan array binding signal (z-score),[13],-0.215
same,glycan array binding signal (z-score),[14],0.889
same,glycan array binding signal (z-score),[15],-0.22
same,glycan array binding signal (z-score),[16],-0.213
same,glycan array binding signal (z-score),Neu5Ac(a2-6)Gal,-0.234
same,glycan array binding signal (z-score),[17],-0.18
same,glycan array binding signal (z-score),Neu5Ac(a2-6)Gal(b1-4)Glc,-0.184
same,glycan array binding signal (z-score),[18],-0.089
same,glycan array binding signal (z-score),[19],-0.178
same,glycan array binding signal (z-score),[20],-0.255
